Measurements reported in PubChem BioAssay.
Several values for one entry are separate records, joined by “and”; a condition that tells them apart may be missing. Equal entries are not always repeated. Records with an inconclusive call do not appear. A structure can be active in one record and inactive in another. Activity calls are given as the source filed them.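 The calls were made as follows, unless noted: active = normalized viability below 100% at a tested concentration; inactive = the rest.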

Columns and labels:
[1] = growth inhibition of DIPG glioma cells, dose response, cell-based, SU-DIPG-XVII, MIPE5.0, CellTiter-Glo, qHTS (AID 1347060; cut-off not given, nearly all actives have AC50 up to about 26 µM;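 as to AC50: cells exposed to compound for 48 hours before viability readout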); details: SU-DIPG-XVII viability, CellTiter-Glo ATP luminescence
[2] = growth inhibition of DIPG glioma cells, dose response, cell-based, SU-DIPG-XIII, MIPE4.0, CellTiter-Glo, qHTS (AID 1347061; cut-off not given, nearly all actives have AC50 up to about 37 µM;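 also: cells exposed to compound for 48 hours before readout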); details: SU-DIPG-XIII viability, CellTiter-Glo ATP luminescence
[3] = growth inhibition of DIPG glioma cells, dose response, cell-based, JHH-DIPG-1, MIPE4.0, CellTiter-Glo, qHTS (AID 1347062; cut-off not given, nearly all actives have AC50 up to about 27 µM;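 as to AC50: cells exposed to compound for two days before readout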); details: JHH-DIPG-1 viability, CellTiter-Glo ATP luminescence
[4] = growth inhibition of DIPG glioma cells, dose response, cell-based, SU-DIPG-IV, MIPE4.0, CellTiter-Glo, qHTS (AID 1347063; cut-off not given, nearly all actives have AC50 up to about 30 µM;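 also: compound exposure lasted 48 hours before the viability readout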); details: SU-DIPG-IV viability, CellTiter-Glo ATP luminescence
[5] = growth inhibition of DIPG glioma cells, dose response, cell-based, SU-DIPG-XIII, MIPE5.0, CellTiter-Glo, qHTS (AID 1347064; cut-off not given, nearly all actives have AC50 up to about 23 µM;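 as to AC50: cells exposed to compound for 48 hours before the viability read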); details: SU-DIPG-XIII viability, CellTiter-Glo ATP luminescence
[6] = viability loss in pontine glioma line – cell-based, SU-DIPG-XXV, MIPE5.0, CellTiter-Glo, qHTS, dose response (AID 1347065; cut-off not given, nearly all actives have AC50 up to about 26 µM;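 also: cells exposed to compound for 48 hours before ATP readout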); details: CellTiter-Glo ATP luminescence
[7] = SU-DIPG-VI glioma cell viability, MIPE4.0 library, CellTiter-Glo luminescence, qHTS (AID 1347066; cut-off not given, nearly all actives have AC50 up to about 30 µM;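 also: cells exposed to compound for 48 hours before readout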); details: CellTiter-Glo ATP luminescence
[8] = SU-DIPG-XXV glioma cell viability, MIPE5.0 library, qHTS (AID 1347068; cut-off not given, nearly all actives have IC50 up to about 30 µM)
[9] = JHH-DIPG-1 glioma cell viability, MIPE5.0 library, CellTiter-Glo luminescence, qHTS (AID 1347067; cut-off not given, nearly all actives have AC50 up to about 26 µM;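 also: cells exposed to compound for 48 hours before readout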); details: JHH-DIPG-1 glioma viability, CellTiter-Glo ATP luminescence
[10] = sensitizers of A549 cells to miR-34 induction, primary screen, imaging, A549 dox-inducible miR-34, nuclei and caspase counts (AID 1347080;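 active = compounds whose cell count with miR-34 switched on is under 0.7 times the count with it off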); details: A549 miR-34 inducible, Hoechst nuclei count, 48 h
[11] = modifiers of HSF1 nuclear foci, imaging, Selleck Cancer Library (AID 1347162; in the data active = plate-normalised HSF1 focus index below about 0.46); details: human cells, at 10 µM; SSMD: measured here: HSF1 foci SSMD mean; cell count: measured here: cell number; plate-normalised HSF1 focus index: stronger effect = lower value
[12] = survival rescue of mitochondrial mutant cells in low glucose, primary screen, MELAS cybrids, Rieske KO mouse fibroblasts, CellTiter-Glo (AID 1508586;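 active = mean z-score across replicates of 1.96 or higher in either the MELAS or the Rieske mutant cell line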;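 also: z relative to plate mean and SD of compound and empty wells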)
[13] = ovarian cancer cell viability with rucaparib, profiling panel, oncology-focused library, rucaparib conditional (AID 1508598); details: patient-derived ovarian cancer cells, CellTiter-Glo viability, 144 h, stronger effect = lower value
[14] = stronger effect = lower value, cell number ratio, induced over uninduced
[15] = measured here: relative caspase fold change +Dox/-Dox
[16] = measured here: total cells with miR-34 induction, stronger effect = lower value
[17] = measured here: total cells without miR-34 induction
[18] = MELAS cybrid survival, CellTiter-Glo 48 h, stronger effect = higher value
[19] = Rieske KO mouse fibroblast survival, CellTiter-Glo 72 h

CN(C)C(N)=NC(=N)N
inactive: outcome [1] | outcome [2] | outcome [3] | outcome [4] | outcome [5] | outcome [6] | outcome [7] | outcome [8]

CN1CCN(c2ccc3nc(-c4c(N)c5c(F)cccc5[nH]c4=O)[nH]c3c2)CC1
active: AC50 [1] 525 nM | AC50 [2] 2960 nM | AC50 [3] 26400 nM | AC50 [4] 23500 nM | AC50 [5] 1050 nM | AC50 [6] 468 nM | AC50 [7] 20900 nM | AC50 [9] 11800 nM | viability ([13]; at 0.0195 µM, OCI-P5x cells, with rucaparib 20 µM, 100% = cells with rucaparib alone) 99.7% | viability ([13]; at 0.0195 µM, OCI-P5x cells, without rucaparib) 76.1% | viability ([13]; at 1.25 µM, OCI-P5x cells, without rucaparib) 90.6% | viability ([13]; at 5 µM, OCI-C5x cells, with rucaparib 10 µM, 100% = cells with rucaparib alone) 3.71% | viability ([13]; at 5 µM, OCI-C5x cells, without rucaparib) 73% | viability ([13]; at 5 µM, OCI-P5x cells, with rucaparib 20 µM, 100% = cells with rucaparib alone) 42.5% | viability ([13]; at 5 µM, OCI-P5x cells, without rucaparib) 50%
472 and 732: cell count [10, 17]
5510: cell count [11]
3.68 (active) and -0.215 (inactive): z-score [12, 18]
744 and 794: cell count [10, 16]
-0.494 and -0.354: z-score [12, 19]
0.308 and 0.757: fold change [10, 15]
-9.43: SSMD [11]
inactive: fold change [10, 14] 1.57 and 1.08 | plate-normalised HSF1 focus index [11] 0.516 | viability ([13]; at 0.000305 µM, OCI-C5x cells, with rucaparib 10 µM, 100% = cells with rucaparib alone) 112% | viability ([13]; at 0.000305 µM, OCI-C5x cells, without rucaparib) 107% | viability ([13]; at 0.000305 µM, OCI-P5x cells, with rucaparib 20 µM, 100% = cells with rucaparib alone) 123% | viability ([13]; at 0.000305 µM, OCI-P5x cells, without rucaparib) 105% | viability ([13]; at 0.00122 µM, OCI-C5x cells, with rucaparib 10 µM, 100% = cells with rucaparib alone) 111% | viability ([13]; at 0.00122 µM, OCI-C5x cells, without rucaparib) 104% | viability ([13]; at 0.00122 µM, OCI-P5x cells, with rucaparib 20 µM, 100% = cells with rucaparib alone) 118% | viability ([13]; at 0.00122 µM, OCI-P5x cells, without rucaparib) 107% | viability ([13]; at 0.00488 µM, OCI-C5x cells, with rucaparib 10 µM, 100% = cells with rucaparib alone) 121% | viability ([13]; at 0.00488 µM, OCI-C5x cells, without rucaparib) 115% | viability ([13]; at 0.00488 µM, OCI-P5x cells, with rucaparib 20 µM, 100% = cells with rucaparib alone) 136% | viability ([13]; at 0.00488 µM, OCI-P5x cells, without rucaparib) 109% | viability ([13]; at 0.0195 µM, OCI-C5x cells, with rucaparib 10 µM, 100% = cells with rucaparib alone) 104% | viability ([13]; at 0.0195 µM, OCI-C5x cells, without rucaparib) 112% | viability ([13]; at 0.0781 µM, OCI-C5x cells, with rucaparib 10 µM, 100% = cells with rucaparib alone) 118% | viability ([13]; at 0.0781 µM, OCI-C5x cells, without rucaparib) 143% | viability ([13]; at 0.0781 µM, OCI-P5x cells, with rucaparib 20 µM, 100% = cells with rucaparib alone) 133% | viability ([13]; at 0.0781 µM, OCI-P5x cells, without rucaparib) 107% | viability ([13]; at 0.313 µM, OCI-C5x cells, with rucaparib 10 µM, 100% = cells with rucaparib alone) 125% | viability ([13]; at 0.313 µM, OCI-C5x cells, without rucaparib) 119% | viability ([13]; at 0.313 µM, OCI-P5x cells, with rucaparib 20 µM, 100% = cells with rucaparib alone) 129% | viability ([13]; at 0.313 µM, OCI-P5x cells, without rucaparib) 104% | viability ([13]; at 1.25 µM, OCI-C5x cells, with rucaparib 10 µM, 100% = cells with rucaparib alone) 148% | viability ([13]; at 1.25 µM, OCI-C5x cells, without rucaparib) 127% | viability ([13]; at 1.25 µM, OCI-P5x cells, with rucaparib 20 µM, 100% = cells with rucaparib alone) 123%

O=C(NOCC(O)CO)c1cc(Br)c(F)c(F)c1Nc1ccc(I)cc1F (stereo unspecified)
3720: cell count [10, 17]
3740: cell count [10, 16]
active: AC50 [1] 2090 nM | AC50 [2] 2640 nM | AC50 [3] 16600 nM | AC50 [4] 20900 nM | AC50 [5] 1480 nM | AC50 [6] 3720 nM | AC50 [9] 468 nM
1.08: fold change [10, 15]
inactive: outcome [7] | fold change [10, 14] 1.01 | z-score [12, 18] -0.561
-0.494: z-score [12, 19]
